# Assay results as given in PubChem BioAssay (NCI).
# This is part of a sample that, as a whole, favours compounds with a hit. Of some 83,000 tested, about 20% had one in any assay.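 Results are percent growth after 48 hours of single-concentration exposure. 100 means growth as in untreated cells, lower positive values show inhibition; negative values down to -100 show cell death.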 Values without a mark were called inactive. Active and inactive are the calls of the source. How the source made its calls: active means growth percent below 10; inactive means the rest.
# Assays:
# Test in all cases: NCI-60 one-dose screen, 48 h (100 = growth as untreated, 0 = no growth, -100 = all killed)
# Conditions in all cases: 10 µM unless noted
# SK-MEL-2 melanoma = system: SK-MEL-2 melanoma
# EKVX NSCLC = system: EKVX NSCLC
# SN12C renal = system: SN12C renal
# UO-31 renal = system: UO-31 renal
# TK-10 renal = system: TK-10 renal
# ACHN renal = system: ACHN renal
# CAKI-1 renal = system: CAKI-1 renal
# CCRF-CEM leukemia = system: CCRF-CEM leukemia
# MOLT-4 leukemia = system: MOLT-4 leukemia
# SR leukemia = system: SR leukemia
# RPMI-8226 leukemia = system: RPMI-8226 leukemia
# OVCAR-8 ovarian = system: OVCAR-8 ovarian
# OVCAR-5 ovarian = system: OVCAR-5 ovarian
# OVCAR-4 ovarian = system: OVCAR-4 ovarian
# SK-OV-3 ovarian = system: SK-OV-3 ovarian
# OVCAR-3 ovarian = system: OVCAR-3 ovarian
# HS 578T breast = system: HS 578T breast
# NCI/ADR-RES ovarian = system: NCI/ADR-RES ovarian
# IGROV1 ovarian = system: IGROV1 ovarian
SMILES,growth (SK-MEL-2 melanoma),growth (EKVX NSCLC),growth (SN12C renal),growth (UO-31 renal),growth (TK-10 renal),growth (ACHN renal),growth (CAKI-1 renal),growth (CCRF-CEM leukemia),growth (MOLT-4 leukemia),growth (SR leukemia),growth (RPMI-8226 leukemia),growth (OVCAR-8 ovarian),growth (OVCAR-5 ovarian),growth (OVCAR-4 ovarian),growth (SK-OV-3 ovarian),growth (OVCAR-3 ovarian),growth (HS 578T breast),growth (NCI/ADR-RES ovarian),growth (IGROV1 ovarian)
CCCCCCN(C)Cc1ccc(OCCOc2ccc(CN(C)CCCCCC)cc2)cc1,-40.8% (active),55.3%,40.1%,-5.75% (active),31.6%,35.1%,27.2%,13.3%,-4.95% (active),-43.7% (active),-14.4% (active),47.7%,42.9%,31.4%,48.6%,44.9%,-22% (active),1.98% (active),–
COc1ccc(CNCCN2C(=O)c3ccc4c5c(ccc(c35)C2=O)C(=O)N(CCNCc2ccc(OC)cc2)C4=O)cc1,-74.2% (active),-69.3% (active),-87.9% (active),-76.6% (active),-61.7% (active),-74.3% (active),-53.8% (active),-16.3% (active),-36.1% (active),-29.4% (active),-35.2% (active),-67.3% (active),-72.7% (active),-99.5% (active),–,-95.5% (active),-41.1% (active),-25.9% (active),-58.4% (active)
O=C(CSc1nc2sc3c(c2c(=O)n1Cc1ccccc1)CCCC3)N1CCN(c2ccccc2)CC1,106%,99.6%,110%,76.8%,104%,104%,92.9%,97.7%,92.8%,101%,94.1%,97.9%,102%,96.1%,–,106%,101%,94.8%,103%
FCc1nc2nc(Cl)c(Cl)nc2[nH]1,107%,103%,109%,94.5%,92.7%,99.5%,91.6%,104%,97.8%,95.9%,97%,102%,93.3%,–,97.1%,108%,101%,107%,108%
N#Cc1c(NC(=O)c2cccc(Br)c2)sc2c1CCCC2,91.9%,92.3%,83.9%,82.3%,79.2%,75.6%,73%,63.5%,52.3%,31.9%,77.8%,81.9%,90.5%,75.1%,–,95%,80.7%,76.8%,67.4%
O=S(=O)(O)c1cc(O)c2c(N=Nc3ccc(Nc4ccccc4)c4c(S(=O)(=O)O)cccc34)cc(S(=O)(=O)O)cc2c1,99.7%,103%,99.2%,74.3%,106%,98.5%,99.4%,108%,110%,111%,109%,97%,105%,113%,104%,107%,101%,102%,–
CC(c1ccccc1)n1ccnc1CO (configuration not stated),111%,93.3%,102%,95.4%,88.2%,103%,88.9%,105%,107%,104%,95.6%,112%,104%,–,96.8%,115%,92.1%,99.8%,94.2%
Nc1nc(SN=Nc2ccc(S(N)(=O)=O)cc2)c2[nH]cnc2n1,-3.49% (active),28.6%,24.2%,22.5%,-9.94% (active),15.9%,1.85% (active),-2.18% (active),-1.6% (active),5.59% (active),-15.3% (active),11.2%,19.4%,34.7%,–,-13.7% (active),36.5%,17.6%,39.8%
COc1ccccc1OCC(=O)N1CCCCCC1,114%,89.6%,103%,92%,96.1%,105%,84.1%,101%,86.9%,95.1%,101%,97.2%,94.8%,–,109%,116%,107%,103%,104%
CC[C@@]12C=CCN3CC[C@]4(c5cc(NC(=O)COc6cc(OCC(=O)Nc7cc8c(cc7OC)N(C)[C@H]7[C@@](O)(C(=O)OC)[C@H](OC(C)=O)[C@]9(CC)C=CCN%10CC[C@]87[C@@H]%109)cc7oc(-c8ccccc8)cc(=O)c67)c(OC)cc5N(C)[C@@H]4[C@](O)(C(=O)OC)[C@H]1OC(C)=O)[C@H]32,85.1%,56.8%,49.4%,75.9%,42.8%,85.4%,46.8%,13.6%,13.1%,10.6%,8.92% (active),28.8%,30.2%,28.8%,–,-26.8% (active),39.4%,95.5%,-70% (active)
COc1cc(NCCN(CC(C)C)C2CCCC2)c2ncccc2c1,89.2%,95.2%,93.1%,83.7%,109%,82.2%,97.1%,121%,90.9%,82.6%,99.2%,84.9%,96.4%,–,97.7%,83.1%,84.2%,86.6%,86.8%
CCCCCCc1nc2nc(Cl)c(Cl)nc2[nH]1,63.4%,52.6%,60.8%,52.6%,76.9%,67.4%,39.1%,47.8%,49%,62.9%,28.2%,71.9%,97.4%,–,92%,40.2%,76.4%,66.7%,57.7%
COc1ccc(/C=C/C(=O)c2ccc(OC)c(OC)c2)cc1O,99.9%,87.4%,73.8%,63.9%,83.8%,86%,62.9%,62.5%,67.2%,18.6%,65.2%,28.5%,97.5%,–,104%,18.8%,92.6%,5.7% (active),74.5%
CS(=O)(=O)c1ccc(-c2cc(-c3nnc(SCC(=O)Nc4ccc(C(=O)/C=C/c5ccc(Cl)cc5)cc4)n3-c3ccccc3)c3ccccc3n2)cc1,107%,94%,91.3%,72.5%,99.3%,97.6%,86.2%,99.6%,90.5%,94.1%,74.2%,86.1%,95.1%,–,110%,102%,89.5%,94.6%,91.9%
O=C(CCN1CCCC1)Nc1ccc2c(Nc3ccccc3)c3ccccc3nc2c1,41.4%,59.3%,13.3%,-28.3% (active),1.74% (active),1.77% (active),-11.9% (active),-8.84% (active),-4.75% (active),-14.9% (active),-27.3% (active),7.5% (active),20%,-4.97% (active),23.8%,-25% (active),32.2%,47.1%,13.5%
C=C1C(=O)O[C@H]2[C@H]1CC/C(CNC(=O)/C=C/c1ccc(Br)cc1)=C\CC[C@@]1(C)O[C@@H]21,-18% (active),-47.8% (active),-66.5% (active),-98.2% (active),-67.9% (active),-58.6% (active),-91.8% (active),-2.6% (active),-22.7% (active),0.986% (active),-33.7% (active),2.52% (active),-51.4% (active),–,46.6%,-91.4% (active),-7.13% (active),38.5%,-27.9% (active)
COc1cc2c(cc1[N+](=O)[O-])-c1ccc([N+](=O)[O-])cc1/C2=N/NC(N)=S,87.8%,68.5%,67.1%,29.6%,77.4%,37.4%,64.1%,56.6%,60.1%,42.6%,66.1%,51.9%,98.9%,57.6%,–,73.7%,77.3%,69.6%,47.9%
